Source: PubChem BioAssay (EPA / NIEHS)
Records with an inconclusive call do not appear. Active and inactive are the calls of the source. The calls were made as follows, unless noted: active = hit-call score of the fitted dose curve at least 0.9, where 1 is the maximum; inactive = score below 0.9.

What was measured:
[1] = molecular target: Oxysterols receptor LXR-alpha (Homo sapiens) (UniProt Q13133); test: ATG_LXRa_TRANS: Attagene TRANS-FACTORIAL HepG2 Assay for human Liver X Receptor alpha (LXRa) (AID 2282980; active = hit-call score of the fitted dose curve at least 0.9, where 1 is the maximum); conditions: HepG2 Attagene TRANS reporter, LXRa transactivation
In short: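 Transient HepG2 transfectants, 24 h dosing, RT-PCR/CE mRNA reporter quantitation; gain-of-signal vs DMSO.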

[2] = ATG_M_32_TRANS: Attagene TRANS-FACTORIAL HepG2 Assay for M32 Transcription Factor (Internal Marker) (AID 2282984; active = hit-call score of the fitted dose curve at least 0.9, where 1 is the maximum;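 also: transcript level of a background control reporter unit measured by RT-PCR and capillary electrophoresis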); conditions: HepG2 Attagene TRANS M32 internal marker reporter
In short: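 Measures reporter mRNA induction in human HepG2 liver cells after 24 h chemical treatment. Transcripts from transiently transfected GAL4-UAS reporter units are amplified, fluorescently labelled and sized by capillary electrophoresis; gain of signal relative to DMSO.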

[3] = molecular target: Transcriptional activator Myb (Homo sapiens) (UniProt P10242); test: ATG_Myb_CIS: Attagene CIS-FACTORIAL HepG2 Assay for human Myeloblastosis (Myb) Proto-Oncogene Transcription Factor (AID 2282986); conditions: HepG2 Attagene CIS-FACTORIAL Myb reporter transcription; actives raise or lower the signal
In short: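 HepG2, transient MRTU transfection (cis-element promoters, endogenous TF activity), 24 h compound exposure. Readout: reporter mRNA via RT-PCR, 6-FAM labeling, HpaI digest, capillary electrophoresis. Gain/loss fit vs DMSO.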

[4] = molecular target: Nuclear respiratory factor 1 (Homo sapiens) (UniProt Q16656); test: ATG_NRF1_CIS: Attagene CIS-FACTORIAL HepG2 Assay for human Nuclear Respiratory Factor 1 (NRF1) Orphan Gene (AID 2282987); conditions: HepG2 NRF1 cis-element reporter, Attagene multiplex; actives raise or lower the signal
In short: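 Endogenous NRF1-driven reporter transcription measured in transiently transfected human HepG2 liver cells. Readout: reporter mRNA by RT-PCR and capillary electrophoresis with fluorescence detection, 24 h post-dosing. Gain or loss of signal fitted relative to DMSO baseline.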

[5] = ATG_NFI_CIS: Attagene CIS-FACTORIAL HepG2 Assay for human Nuclear Factor I (NFI) (AID 2282989); conditions: HepG2 cis-regulatory reporter, NFI response element transcription; actives raise or lower the signal
In short: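 Endogenous TF activity in HepG2 cells transiently transfected with cis-element-driven multiplexed reporter units, read 24 h after dosing. Reporter mRNA quantified by RT-PCR, 6-FAM labelling, HpaI digestion and capillary electrophoresis; bidirectional fit versus DMSO.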

[6] = molecular target: Myc proto-oncogene protein (Homo sapiens) (UniProt P01106); test: ATG_Myc_CIS: Attagene CIS-FACTORIAL HepG2 Assay for human Myelocytomatosis (Myc) Proto-Oncogene Transcription Factor (AID 2282990); conditions: HepG2, Attagene cis-reporter transcription factor activity; actives raise or lower the signal
In short: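 HepG2, transient MRTU transfection (cis promoters, endogenous TFs); 24 h dosing; TriZol RNA → oligo(dT) RT → PCR → 6-FAM primer extension → HpaI cut → CE. Bidirectional fit vs DMSO.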

[7] = ATG_NRF2_ARE_CIS: Attagene CIS-FACTORIAL HepG2 Assay for human Nuclear Factor Erythroid 2 Related Factor 2 (NFR2) response to Antioxidant Response Elements (ARE) (AID 2282992); conditions: HepG2 Attagene ARE/NRF2 reporter, transcription factor activity; actives raise or lower the signal
In short: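 Multiplexed reporter mRNA profiling in HepG2 after a 24 h chemical exposure. Curves fitted in both directions relative to DMSO negative control.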

[8] = ATG_Oct_MLP_CIS: Attagene CIS-FACTORIAL HepG2 Assay for human Octamer-Binding Transcription Factor (Oct) (AID 2282993); conditions: HepG2 Attagene cis-factorial Oct reporter, mRNA; actives raise or lower the signal
In short: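 HepG2 cells transiently transfected with cis-element-driven reporter transcription units (endogenous TF activity); 24 h compound exposure. Reporter mRNA quantified by RT-PCR, 6-FAM labelling, HpaI digestion and capillary electrophoresis; bidirectional fit versus DMSO baseline.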

[9] = molecular target: Cellular tumor antigen p53 (Homo sapiens) (UniProt P04637); test: ATG_p53_CIS: Attagene CIS-FACTORIAL HepG2 Assay for human p53 Transcription Factor (AID 2282994); conditions: HepG2 p53 cis-element reporter, Attagene mRNA; actives raise or lower the signal
In short: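 Multiplexed reporter mRNA assay in human HepG2 liver cells; cis-regulated units report endogenous factor activity. Values come from bidirectional curve fitting against DMSO negative control after 24 h treatment.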

[10] = molecular target: Oxysterols receptor LXR-beta (Homo sapiens) (UniProt P55055); test: ATG_LXRb_TRANS: Attagene TRANS-FACTORIAL HepG2 Assay for human Liver X Receptor beta (LXRb) (AID 2282981; active = hit-call score of the fitted dose curve at least 0.9, where 1 is the maximum); conditions: HepG2 Attagene TRANS GAL4-LXRb reporter, mRNA
In short: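 Transient transfection HepG2 (multiplexed RTUs, GAL4-UAS); NR-Gal4 chimera; 24 h exposure; RNA → RT-PCR → 6-FAM primer extension → HpaI → CE; increase vs DMSO.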

[11] = molecular target: Nuclear receptor subfamily 4 group A member 2 (Homo sapiens) (UniProt P43354); test: ATG_NURR1_TRANS: Attagene TRANS-FACTORIAL HepG2 Assay for human Nuclear Receptor Related Protein 1 (NURR1) (AID 2282985; active = hit-call score of the fitted dose curve at least 0.9, where 1 is the maximum); conditions: HepG2 Attagene TRANS reporter, mRNA readout
In short: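 Transient transfection of HepG2, human liver cells, with multiple GAL4-UAS reporter transcription units. Cells dosed 24 h, RNA isolated, reverse-transcribed, PCR-amplified, FAM-labelled, HpaI-digested, sized by capillary electrophoresis. DMSO served as negative control.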

[12] = ATG_NF_kB_CIS: Attagene CIS-FACTORIAL HepG2 Assay for human Nuclear Factor Kappa B (NF-kB) (AID 2282991); conditions: HepG2 Attagene cis-factorial NF-kB reporter mRNA; actives raise or lower the signal
In short: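 Read-out: reporter transcript levels quantified by RT-PCR plus capillary electrophoresis of 6-FAM-labelled, HpaI-cut fragments. Transfected HepG2 cells, 24 h compound exposure, endogenous NF-kB-driven cis element; gain or loss scored versus DMSO.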

[13] = molecular target: Hepatocyte nuclear factor 4-alpha (Homo sapiens) (UniProt P41235); test: ATG_HNF4a_TRANS: Attagene TRANS-FACTORIAL HepG2 Assay for human Hepatocyte Nuclear Factor 4 alpha (HNF4a) (AID 2282982; active = hit-call score of the fitted dose curve at least 0.9, where 1 is the maximum); conditions: HepG2 HNF4a transactivation reporter, mRNA readout
In short: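 Readout is fluorescent reporter-transcript fragments resolved by capillary electrophoresis after RT-PCR from HepG2 cells dosed for 24 h. Cells carried transfected GAL4-UAS reporter constructs measuring exogenous NR-GAL4 chimera activity; DMSO served as baseline.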

[14] = ATG_M_06_TRANS: Attagene TRANS-FACTORIAL HepG2 Assay for M06 Transcription Factor (Internal Marker) (AID 2282983; active = hit-call score of the fitted dose curve at least 0.9, where 1 is the maximum); conditions: HepG2 Attagene TRANS M06 internal marker reporter
In short: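 Measured by capillary electrophoresis of fluorescently labelled RT-PCR products, this endpoint reflects reporter mRNA in HepG2 cells harbouring exogenous NR-GAL4 reporter constructs after 24 h exposure, with DMSO as baseline.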

Transcriptional activator Myb (Homo sapiens), sequence (P10242 whole entry, looked up): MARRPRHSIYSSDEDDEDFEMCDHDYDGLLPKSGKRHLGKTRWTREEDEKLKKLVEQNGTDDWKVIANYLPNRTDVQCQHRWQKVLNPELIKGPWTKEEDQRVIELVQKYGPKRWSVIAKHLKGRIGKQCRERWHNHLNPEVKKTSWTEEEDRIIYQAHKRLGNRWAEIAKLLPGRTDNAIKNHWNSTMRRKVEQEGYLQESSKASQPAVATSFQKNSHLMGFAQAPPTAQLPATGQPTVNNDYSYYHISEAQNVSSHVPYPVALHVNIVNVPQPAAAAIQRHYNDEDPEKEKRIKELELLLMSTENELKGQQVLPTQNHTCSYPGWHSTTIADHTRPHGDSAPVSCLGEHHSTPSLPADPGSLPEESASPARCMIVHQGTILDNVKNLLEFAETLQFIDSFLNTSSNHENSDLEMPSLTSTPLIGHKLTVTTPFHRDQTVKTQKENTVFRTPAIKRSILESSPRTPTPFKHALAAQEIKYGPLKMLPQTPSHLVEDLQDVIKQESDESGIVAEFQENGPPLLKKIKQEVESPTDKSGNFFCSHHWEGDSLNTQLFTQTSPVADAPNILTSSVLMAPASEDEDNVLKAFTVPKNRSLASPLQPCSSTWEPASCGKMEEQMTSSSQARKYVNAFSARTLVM
Nuclear respiratory factor 1 (Homo sapiens), sequence (Q16656 whole entry, looked up): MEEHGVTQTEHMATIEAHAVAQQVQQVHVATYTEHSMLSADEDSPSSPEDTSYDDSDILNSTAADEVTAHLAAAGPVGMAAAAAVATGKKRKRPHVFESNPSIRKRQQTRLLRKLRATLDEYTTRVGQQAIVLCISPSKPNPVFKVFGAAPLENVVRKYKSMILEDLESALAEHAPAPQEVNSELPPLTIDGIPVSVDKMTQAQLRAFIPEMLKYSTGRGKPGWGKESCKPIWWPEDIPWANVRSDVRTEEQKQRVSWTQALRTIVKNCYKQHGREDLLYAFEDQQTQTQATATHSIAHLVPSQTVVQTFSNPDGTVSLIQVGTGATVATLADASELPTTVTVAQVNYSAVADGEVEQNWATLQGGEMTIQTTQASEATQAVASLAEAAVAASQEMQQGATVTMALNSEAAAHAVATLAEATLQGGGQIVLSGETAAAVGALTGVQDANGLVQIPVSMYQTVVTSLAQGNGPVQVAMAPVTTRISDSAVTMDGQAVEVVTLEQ
Oxysterols receptor LXR-beta (Homo sapiens), sequence (P55055 whole entry, looked up, the tested form may be a part): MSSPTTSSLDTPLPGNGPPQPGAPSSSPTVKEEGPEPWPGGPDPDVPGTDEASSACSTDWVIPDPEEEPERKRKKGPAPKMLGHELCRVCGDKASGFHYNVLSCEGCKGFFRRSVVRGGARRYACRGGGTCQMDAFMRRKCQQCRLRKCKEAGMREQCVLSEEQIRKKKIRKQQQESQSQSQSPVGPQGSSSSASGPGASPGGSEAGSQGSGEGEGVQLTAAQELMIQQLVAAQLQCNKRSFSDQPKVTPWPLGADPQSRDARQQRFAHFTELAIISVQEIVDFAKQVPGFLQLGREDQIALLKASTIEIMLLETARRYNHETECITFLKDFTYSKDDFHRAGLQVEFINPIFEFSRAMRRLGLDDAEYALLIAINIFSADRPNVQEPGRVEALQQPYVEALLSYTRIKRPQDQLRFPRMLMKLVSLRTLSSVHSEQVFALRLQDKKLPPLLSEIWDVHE
Cellular tumor antigen p53 (Homo sapiens), sequence (P04637 whole entry, looked up): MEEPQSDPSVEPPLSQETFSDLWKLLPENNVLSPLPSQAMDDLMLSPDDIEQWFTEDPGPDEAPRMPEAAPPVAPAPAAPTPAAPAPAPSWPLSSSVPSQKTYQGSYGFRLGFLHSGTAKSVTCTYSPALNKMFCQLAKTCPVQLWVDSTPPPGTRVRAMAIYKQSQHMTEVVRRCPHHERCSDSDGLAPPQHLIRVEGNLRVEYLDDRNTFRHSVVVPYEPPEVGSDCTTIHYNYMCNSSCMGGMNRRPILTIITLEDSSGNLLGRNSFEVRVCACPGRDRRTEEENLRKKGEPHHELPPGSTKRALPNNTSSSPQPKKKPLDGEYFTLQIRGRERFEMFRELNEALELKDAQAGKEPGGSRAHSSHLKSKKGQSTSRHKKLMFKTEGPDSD
Nuclear receptor subfamily 4 group A member 2 (Homo sapiens), sequence (P43354 whole entry, looked up, the tested form may be a part): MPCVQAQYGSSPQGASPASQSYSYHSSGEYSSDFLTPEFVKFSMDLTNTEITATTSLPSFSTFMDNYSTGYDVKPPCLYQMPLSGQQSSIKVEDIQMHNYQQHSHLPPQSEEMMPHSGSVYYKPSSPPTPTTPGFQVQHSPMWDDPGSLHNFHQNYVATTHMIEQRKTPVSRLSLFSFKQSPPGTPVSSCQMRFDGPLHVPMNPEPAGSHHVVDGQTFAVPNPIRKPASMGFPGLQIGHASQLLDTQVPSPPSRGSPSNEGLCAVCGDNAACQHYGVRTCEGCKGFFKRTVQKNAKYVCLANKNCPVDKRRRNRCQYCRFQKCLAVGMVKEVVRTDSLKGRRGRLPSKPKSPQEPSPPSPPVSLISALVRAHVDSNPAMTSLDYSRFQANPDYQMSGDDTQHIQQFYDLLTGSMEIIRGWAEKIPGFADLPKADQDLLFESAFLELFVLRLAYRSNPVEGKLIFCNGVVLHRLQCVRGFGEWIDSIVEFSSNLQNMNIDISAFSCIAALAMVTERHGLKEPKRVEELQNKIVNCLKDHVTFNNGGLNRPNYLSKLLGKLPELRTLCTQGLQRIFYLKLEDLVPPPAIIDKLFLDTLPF
Myc proto-oncogene protein (Homo sapiens), sequence (P01106 whole entry, looked up): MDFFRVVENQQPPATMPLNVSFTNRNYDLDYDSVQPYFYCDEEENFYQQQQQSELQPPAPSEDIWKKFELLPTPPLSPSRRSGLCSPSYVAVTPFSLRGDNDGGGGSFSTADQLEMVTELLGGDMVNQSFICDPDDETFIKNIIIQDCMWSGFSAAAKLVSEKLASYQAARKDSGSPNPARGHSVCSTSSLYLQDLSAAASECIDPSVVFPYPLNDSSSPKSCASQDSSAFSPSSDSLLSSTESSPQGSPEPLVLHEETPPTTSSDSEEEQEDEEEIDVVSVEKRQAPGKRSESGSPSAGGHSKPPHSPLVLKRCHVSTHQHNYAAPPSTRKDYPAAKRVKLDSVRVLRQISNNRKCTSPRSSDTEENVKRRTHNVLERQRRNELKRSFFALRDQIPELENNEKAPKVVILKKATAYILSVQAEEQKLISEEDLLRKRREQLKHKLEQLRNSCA
Hepatocyte nuclear factor 4-alpha (Homo sapiens), sequence (P41235 whole entry, looked up, the tested form may be a part): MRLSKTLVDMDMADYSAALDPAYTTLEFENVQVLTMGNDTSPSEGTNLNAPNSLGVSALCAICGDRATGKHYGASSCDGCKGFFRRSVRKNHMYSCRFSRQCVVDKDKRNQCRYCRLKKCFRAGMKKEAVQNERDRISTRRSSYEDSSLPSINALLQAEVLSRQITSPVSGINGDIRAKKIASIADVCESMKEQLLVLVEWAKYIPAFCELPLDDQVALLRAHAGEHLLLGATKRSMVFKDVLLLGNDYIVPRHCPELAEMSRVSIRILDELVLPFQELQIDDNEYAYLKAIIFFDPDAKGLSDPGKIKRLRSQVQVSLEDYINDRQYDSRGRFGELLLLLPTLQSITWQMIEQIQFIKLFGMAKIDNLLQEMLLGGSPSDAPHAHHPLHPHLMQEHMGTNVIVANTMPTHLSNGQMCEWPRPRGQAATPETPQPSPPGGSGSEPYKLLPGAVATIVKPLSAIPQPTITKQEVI
Oxysterols receptor LXR-alpha (Homo sapiens), sequence (Q13133 whole entry, looked up): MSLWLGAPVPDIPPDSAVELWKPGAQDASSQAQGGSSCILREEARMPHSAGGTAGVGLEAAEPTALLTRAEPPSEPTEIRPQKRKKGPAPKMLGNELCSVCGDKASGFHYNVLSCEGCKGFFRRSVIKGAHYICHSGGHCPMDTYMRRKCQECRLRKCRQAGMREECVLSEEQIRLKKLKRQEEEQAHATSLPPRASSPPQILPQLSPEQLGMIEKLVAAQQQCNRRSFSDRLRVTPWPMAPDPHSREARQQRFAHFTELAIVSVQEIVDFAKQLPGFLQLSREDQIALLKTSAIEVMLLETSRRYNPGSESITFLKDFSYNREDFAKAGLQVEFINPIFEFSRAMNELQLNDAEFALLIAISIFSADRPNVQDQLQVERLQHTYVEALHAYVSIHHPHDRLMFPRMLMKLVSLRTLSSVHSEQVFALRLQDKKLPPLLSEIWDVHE

For `COC(=O)c1cccc(C(=O)OC)c1`, the outcome [1] was “inactive”, the outcome [2] was “inactive” and the outcome [3] was “inactive”. For the same compound, the outcome [4] was “inactive”, the outcome [5] was “inactive” and the outcome [6] was “inactive”. For the same compound, the AC50 [7] was 24.7 µM (active), the outcome [8] was “inactive” and the outcome [9] was “inactive”.
With `CCCCCCCCCCCCOCCOS(=O)(=O)O` the outcome [10] was “inactive”, the outcome [2] was “inactive” and the outcome [11] was “inactive”. The outcome [3] was “inactive”, the outcome [4] was “inactive” and the outcome [5] was “inactive”. The outcome [6] was “inactive”, the outcome [12] was “inactive” and the outcome [7] was “inactive”. For the same compound, the outcome [8] was “inactive” and the outcome [9] was “inactive”.
In the case of `CN(C)C`, the outcome [10] is reported as “inactive”, the outcome [2] is reported as “inactive” and the outcome [4] is reported as “inactive”. The outcome [5] was “inactive”, the outcome [6] was “inactive” and the outcome [7] was “inactive”. For the same compound, the outcome [8] was “inactive” and the outcome [9] was “inactive”.
For `CC(O)CNCC(C)O` (stereo not drawn), the outcome [13] was “inactive”, the outcome [14] was “inactive” and the outcome [2] was “inactive”. The outcome [4] was “inactive”, the outcome [5] was “inactive” and the outcome [6] was “inactive”. For the same compound, the outcome [7] was “inactive”, the outcome [8] was “inactive” and the outcome [9] was “inactive”.
In the case of `CC(CO)c1ccccc1` (stereo not drawn), the outcome [10] is reported as “inactive”, the outcome [2] is reported as “inactive” and the outcome [3] is reported as “inactive”. For the same compound, the outcome [4] was “inactive”, the outcome [5] was “inactive” and the outcome [6] was “inactive”. The outcome [12] was “inactive”, the outcome [7] was “inactive” and the outcome [8] was “inactive”. The outcome [9] was “inactive”.
In the case of `NC(=O)NC(N)=O`, the outcome [10] is reported as “inactive”, the outcome [2] is reported as “inactive” and the outcome [11] is reported as “inactive”. The outcome [3] was “inactive”, the outcome [4] was “inactive” and the outcome [5] was “inactive”. For the same compound, the outcome [6] was “inactive”, the outcome [7] was “inactive” and the outcome [8] was “inactive”. For the same compound, the outcome [9] was “inactive”.
In the case of `CCO[Si](CC)(OCC)OCC`, the outcome [13] is reported as “inactive”, the outcome [14] is reported as “inactive” and the outcome [11] is reported as “inactive”. For the same compound, the outcome [3] was “inactive”, the outcome [4] was “inactive” and the outcome [5] was “inactive”. The outcome [6] was “inactive”, the outcome [12] was “inactive” and the AC50 [7] was 19.8 µM (active). The outcome [8] was “inactive” and the outcome [9] was “inactive”.
